The source of these data is the supplement of paper PMC6555819.

This assay relates to RXRa homodimer (NR concentration 180 nM). The experiment in a line: PBM binding z-score (relative to random genomic background probes); higher = stronger binding; sequences stand for … in GC…GCGATTGACAGCGTAGAATGAAGG
Summed up:
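Binding buffer was PBS pH 7.4 with 2% milk, 0.02% Triton X-100, 1 mM DTT, 0.2 mg/mL BSA and 0.4 mg/ml salmon testes DNA. In it, ligand-free nuclear receptor dimers were incubated 1 h on custom Agilent 4×180K protein-binding microarrays carrying double-stranded probes. Antibodies against each partner (one per run) detected binding, and z-scores were calculated against random background probes after regression normalization of scanned fluorescence.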
As to CCTCGGAGGACATAAGGTCAGAGCTGTCCGCTTT, the PBM binding z-score is 2.31. The result for CGTCAAAGTTCAAGGTAAGGTAACAGAAAGCAGC reads 4.23. For the sequence TTACCAAGGTGAAGGTCGTTGTTCCCTCTGTAGA, the PBM binding z-score stood at 1.49. Regarding CAGCCTAGGTCAGGGCCAGTTTAGGAGGAACGTT, the PBM binding z-score worked out at 1.63. Sequence ATGTCTAGGTAACAAGTTCAGTGAAAGAGAGGAC gave a PBM binding z-score of 0.727. As to GGAACGAGGGAATTCGAGTTGATAGCATGGCGAT, the PBM binding z-score is -0.105.

Take CCTCGGAGGACAACAGGCGGTCAGAGCTGCCAGA: the PBM binding z-score was -0.341. Sequence CCTCGCAGGACAGAAGGTCAGAGCTGTCCGCTTT came in with a PBM binding z-score of 1.74. For GCTATTAGTTGAAAGGGCAAGCGAATGATTCTCG, the PBM binding z-score came out at 1.06. The same measure for CCTAGCAGGCCAGGGTCACTCAAGCATTTCGCTT: 3.9; for CGTCCTAGGTCAATGCTAGGTCAGTGAAAGCATT: 2.57; for CCTACAGGGTCAGCTAGGCCAGAGTAGGGACGGC: 4.59. For the sequence TGAATGAGGTTATAAGATCATGGAACGTTGCAAA, the PBM binding z-score worked out at 2.42. As to CCTTACGGGTCAAGGTTATAGCACGGGTGGTACG, the PBM binding z-score came out at 5.55. With ACAGACATGTGAGTGAAGGTAACTCAGCTGGACG, the PBM binding z-score was determined as 0.317. The same measure for TCTTGTAGATCAACAGGAAGTTAAGAAAGATCGA: -0.0187; for TCACGGAGGACACGAAGGTCAGAGCTTTCCAGAG: 1.91; for GCTAGTTGGTCAGTAAAAGGTTACACACCGGTCG: 1.59.
